{"source": "the supplement of paper PMC8728848", "assay_in_all_cases": "glycan array binding signal (z-score within array); higher = stronger binding", "conditions_in_all_cases": "glycan notation: IUPAC condensed, linker removed", "key": {"Gal3S(b1-4)GlcNAc": {"target": "Gal3S(b1-4)GlcNAc", "summary_of_the_method": "(§1)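 Glycan array data came from 3228 arrays in the Consortium for Functional Glycomics database, and only arrays with an available protein sequence were kept. Glycan names were put into IUPAC-condensed notation, and columns mapping to the same glycan were averaged. The binding signal is a within-array Z-score, averaged across arrays of one protein sequence run at different concentrations or buffers and across linkers. A negative Z-score can be read as non-binding.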"}, "[1]": {"target": "Gal3S(b1-4)[Fuc(a1-3)]Glc6S", "summary_of_the_method": "as §1"}, "[2]": {"target": "Gal3S(b1-4)[Fuc(a1-3)]GlcNAc", "summary_of_the_method": "as §1"}, "Gal6S(b1-4)GlcNAc6S": {"target": "Gal6S(b1-4)GlcNAc6S", "summary_of_the_method": "as §1"}, "GalNAc(a1-3)GalNAc": {"target": "GalNAc(a1-3)GalNAc", "summary_of_the_method": "as §1"}, "[3]": {"target": "GalNAc(b1-3)Gal(a1-4)Gal(b1-4)GlcNAc(b1-3)Gal(b1-4)Glc", "summary_of_the_method": "as §1"}, "[4]": {"target": "GalNAc(b1-3)Gal(a1-6)Gal(b1-4)Glc", "summary_of_the_method": "as §1"}, "GalNAc3S(b1-4)GlcNAc3S": {"target": "GalNAc3S(b1-4)GlcNAc3S", "summary_of_the_method": "as §1"}, "Glc(a1-4)Glc": {"target": "Glc(a1-4)Glc", "summary_of_the_method": "as §1"}, "[5]": {"target": "GlcNAc(a1-4)Gal(b1-4)GlcNAc(b1-3)Gal(b1-4)[Fuc(a1-3)]GlcNAc(b1-3)Gal(b1-4)[Fuc(a1-3)]GlcNAc", "summary_of_the_method": "as §1"}, "[6]": {"target": "GlcNAc(b1-3)Gal(b1-4)GlcNAc(b1-3)Gal(b1-4)GlcNAc(b1-2)Man(a1-3)[GlcNAc(b1-3)Gal(b1-4)GlcNAc(b1-3)Gal(b1-4)GlcNAc(b1-2)Man(a1-6)]Man(b1-4)GlcNAc(b1-4)GlcNAc", "summary_of_the_method": "as §1"}, "[7]": {"target": "GlcNAc(b1-3)Gal(b1-4)GlcNAc(b1-3)Gal(b1-4)GlcNAc(b1-3)Gal(b1-4)GlcNAc(b1-2)Man(a1-3)[GlcNAc(b1-3)Gal(b1-4)GlcNAc(b1-3)Gal(b1-4)GlcNAc(b1-3)Gal(b1-4)GlcNAc(b1-2)Man(a1-6)]Man(b1-4)GlcNAc(b1-4)GlcNAc", "summary_of_the_method": "as §1"}, "[8]": {"target": "GlcNAc(b1-4)[GlcNAc(b1-6)]GalNAc", "summary_of_the_method": "as §1"}, "Kdn(a2-6)Gal(b1-4)GlcNAc": {"target": "Kdn(a2-6)Gal(b1-4)GlcNAc", "summary_of_the_method": "as §1"}, "[9]": {"target": "Man(a1-2)Man(a1-3)[Man(a1-2)Man(a1-6)]Man(a1-6)[Man(a1-2)Man(a1-2)Man(a1-3)]Man", "summary_of_the_method": "as §1"}, "[10]": {"target": "Man(a1-2)Man(a1-3)[Man(a1-2)Man(a1-6)]Man(a1-6)[Man(a1-2)Man(a1-2)Man(a1-3)]Man(b1-4)GlcNAc(b1-4)GlcNAc", "summary_of_the_method": "as §1"}, "[11]": {"target": "Man(a1-2)Man(a1-6)[Man(a1-3)]Man(a1-6)[Man(a1-2)Man(a1-2)Man(a1-3)]Man", "summary_of_the_method": "as §1"}, "[12]": {"target": "Neu5Ac(a2-3)Gal(b1-3)GlcNAc(b1-2)Man", "summary_of_the_method": "as §1"}, "[13]": {"target": "Neu5Ac(a2-3)Gal(b1-3)GlcNAc(b1-6)GalNAc", "summary_of_the_method": "as §1"}, "[14]": {"target": "Neu5Ac(a2-3)Gal(b1-3)[Fuc(a1-4)]GlcNAc", "summary_of_the_method": "as §1"}, "[15]": {"target": "Neu5Ac(a2-3)Gal(b1-3)[GlcNAc(b1-6)]GalNAc", "summary_of_the_method": "as §1"}, "[16]": {"target": "Neu5Ac(a2-3)Gal(b1-3)[Neu5Ac(a2-6)]GlcNAc(b1-3)[Fuc(a1-3)[Gal(b1-4)]GlcNAc(b1-6)]Gal(b1-4)Glc", "summary_of_the_method": "as §1"}, "[17]": {"target": "Neu5Ac(a2-3)Gal(b1-4)GlcNAc(b1-3)Gal(b1-4)GlcNAc(b1-3)Gal(b1-4)GlcNAc(b1-2)Man(a1-3)[Neu5Ac(a2-3)Gal(b1-4)GlcNAc(b1-3)Gal(b1-4)GlcNAc(b1-3)Gal(b1-4)GlcNAc(b1-2)Man(a1-6)]GalNAc", "summary_of_the_method": "as §1"}, "[18]": {"target": "Neu5Ac(a2-3)Gal(b1-4)[Fuc(a1-3)]GlcNAc(b1-3)Gal(b1-4)[Fuc(a1-3)]GlcNAc(b1-3)Gal(b1-4)[Fuc(a1-3)]GlcNAc", "summary_of_the_method": "as §1"}, "[19]": {"target": "Neu5Ac(a2-3)Gal(b1-4)[Fuc(a1-3)]GlcNAc(b1-3)GalNAc", "summary_of_the_method": "as §1"}, "Neu5Ac(a2-6)Gal(b1-4)Glc": {"target": "Neu5Ac(a2-6)Gal(b1-4)Glc", "summary_of_the_method": "as §1"}, "[20]": {"target": "Neu5Ac(a2-6)Gal(b1-4)GlcNAc(b1-2)Man(a1-3)[Man(a1-6)]Man(b1-4)GlcNAc(b1-4)GlcNAc", "summary_of_the_method": "as §1"}, "[21]": {"target": "Neu5Ac(a2-6)Gal(b1-4)GlcNAc(b1-3)Gal(b1-4)GlcNAc", "summary_of_the_method": "as §1"}, "[22]": {"target": "Neu5Ac(a2-6)Gal(b1-4)GlcNAc(b1-3)Gal(b1-4)GlcNAc(b1-3)Gal(b1-4)GlcNAc", "summary_of_the_method": "as §1"}, "[23]": {"target": "Neu5Ac(a2-6)Gal(b1-4)GlcNAc(b1-3)[Neu5Ac(a2-6)Gal(b1-4)GlcNAc(b1-6)]GalNAc", "summary_of_the_method": "as §1"}, "[24]": {"target": "Neu5Ac(a2-6)Gal(b1-4)GlcNAc(b1-6)[Gal(b1-3)GlcNAc(b1-3)]Gal(b1-4)Glc", "summary_of_the_method": "as §1"}, "[25]": {"target": "Neu5Ac(a2-6)GlcNAc(b1-4)GlcNAc", "summary_of_the_method": "as §1"}, "[26]": {"target": "Neu5Ac(a2-8)Neu5Ac(a2-3)[GalNAc(b1-4)]Gal(b1-4)Glc", "summary_of_the_method": "as §1"}, "Neu5Gc(a2-3)Gal(b1-4)Glc": {"target": "Neu5Gc(a2-3)Gal(b1-4)Glc", "summary_of_the_method": "as §1"}}, "note": "About 410 targets per protein were measured; listed, in parts, are those with the strongest signals and a random draw of the rest."}
{"binder": "EUL D1A second (Oryza sativa) (protein) GAATACTIGGVPVHTVRVFSAAGEDYCLTVRNGTACLAPKNPRDDYQHWIKDMRHSNKIRDEEGYPAFALVNKVTGEAIKHSTGQGHPVKLVPYNPEYQDESVLWTESKDVGKGFRCIRMVNNIYLNFDAFHGDKDHGGIHDGTEIVLWKWCEGDNQRWKILPWILEQKLISEEDLNSAVDHHHHHH", "values": [{"measurement": "glycan array binding signal (z-score)", "setting": "Gal3S(b1-4)GlcNAc", "result": 0.255}, {"measurement": "glycan array binding signal (z-score)", "setting": "[1]", "result": 2.74}, {"measurement": "glycan array binding signal (z-score)", "setting": "[2]", "result": 2.4}, {"measurement": "glycan array binding signal (z-score)", "setting": "Gal6S(b1-4)GlcNAc6S", "result": 0.99}, {"measurement": "glycan array binding signal (z-score)", "setting": "GalNAc(a1-3)GalNAc", "result": -0.302}, {"measurement": "glycan array binding signal (z-score)", "setting": "[3]", "result": -0.809}, {"measurement": "glycan array binding signal (z-score)", "setting": "[4]", "result": -0.495}, {"measurement": "glycan array binding signal (z-score)", "setting": "GalNAc3S(b1-4)GlcNAc3S", "result": -0.9}, {"measurement": "glycan array binding signal (z-score)", "setting": "Glc(a1-4)Glc", "result": 0.317}, {"measurement": "glycan array binding signal (z-score)", "setting": "[5]", "result": 2.44}, {"measurement": "glycan array binding signal (z-score)", "setting": "[6]", "result": 0.61}, {"measurement": "glycan array binding signal (z-score)", "setting": "[7]", "result": 0.539}, {"measurement": "glycan array binding signal (z-score)", "setting": "[8]", "result": -0.443}, {"measurement": "glycan array binding signal (z-score)", "setting": "Kdn(a2-6)Gal(b1-4)GlcNAc", "result": -1.38}, {"measurement": "glycan array binding signal (z-score)", "setting": "[9]", "result": -0.985}, {"measurement": "glycan array binding signal (z-score)", "setting": "[10]", "result": 1.93}, {"measurement": "glycan array binding signal (z-score)", "setting": "[11]", "result": 0.706}, {"measurement": "glycan array binding signal (z-score)", "setting": "[12]", "result": 3.06}, {"measurement": "glycan array binding signal (z-score)", "setting": "[13]", "result": -0.587}, {"measurement": "glycan array binding signal (z-score)", "setting": "[14]", "result": 0.596}, {"measurement": "glycan array binding signal (z-score)", "setting": "[15]", "result": 0.412}, {"measurement": "glycan array binding signal (z-score)", "setting": "[16]", "result": 1.26}, {"measurement": "glycan array binding signal (z-score)", "setting": "[17]", "result": 3.53}, {"measurement": "glycan array binding signal (z-score)", "setting": "[18]", "result": -0.112}, {"measurement": "glycan array binding signal (z-score)", "setting": "[19]", "result": 2.61}, {"measurement": "glycan array binding signal (z-score)", "setting": "Neu5Ac(a2-6)Gal(b1-4)Glc", "result": 0.113}, {"measurement": "glycan array binding signal (z-score)", "setting": "[20]", "result": 0.117}, {"measurement": "glycan array binding signal (z-score)", "setting": "[21]", "result": 0.827}, {"measurement": "glycan array binding signal (z-score)", "setting": "[22]", "result": -2.05}, {"measurement": "glycan array binding signal (z-score)", "setting": "[23]", "result": 2.81}, {"measurement": "glycan array binding signal (z-score)", "setting": "[24]", "result": 0.242}, {"measurement": "glycan array binding signal (z-score)", "setting": "[25]", "result": -0.238}, {"measurement": "glycan array binding signal (z-score)", "setting": "[26]", "result": 0.083}, {"measurement": "glycan array binding signal (z-score)", "setting": "Neu5Gc(a2-3)Gal(b1-4)Glc", "result": 0.509}]}
